# According to PMC12820563, “FoxP3 forms a head-to-head dimer in vivo and stabilizes its multimerization on adjacent microsatellites”:
# The full ranking holds about 16,000 sequences; the median of “rpm ratio (pull-down/input)” is about 0.5, and the highest 2% start at about 5.5. Only a selection was taken, and the highest values are over-represented in it overall.
# Biological target: T1, MBP-FoxP3dN (Mus musculus, UniProt Q99JB6 188-423)
# T1 sequence: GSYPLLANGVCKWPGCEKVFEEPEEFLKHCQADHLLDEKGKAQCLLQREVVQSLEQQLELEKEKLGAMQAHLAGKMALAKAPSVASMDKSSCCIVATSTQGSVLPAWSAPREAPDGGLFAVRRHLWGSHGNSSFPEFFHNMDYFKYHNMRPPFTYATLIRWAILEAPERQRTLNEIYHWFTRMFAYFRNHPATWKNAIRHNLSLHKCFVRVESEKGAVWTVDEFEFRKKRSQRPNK
# Assay: PD-seq (MBP pull-down with sequencing); 20 mM Tris-HCl pH 7.5, 100 mM NaCl, 1.5 mM MgCl2, 0.4 uM protein, 0.1 uM dsDNA library, 30 min, room temperature, amylose pull-down; high values mean tight binding
# Settings: protein: recombinant; tags: His6-MBP; chain copies: 2; dsDNA, one strand shown
# Summary of the method: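 Mouse FoxP3 or FoxP1 fragment lacking the N-terminus, His6-MBP-tagged and expressed in E. coli, was incubated at 0.4 µM with 0.1 µM Klenow-filled degenerate double-stranded DNA library for 30 min at room temperature in Tris pH 7.5 buffer with NaCl and MgCl2. Complexes captured on amylose resin were washed three times and their DNA sequenced on Illumina. Binding is reads-per-million enrichment of pull-down over input, replicates pooled.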
row,Sequence,binding signal
1,GATGATTGTTCTCCCAGCTGATGAATTCCTCGCATCGAGTAAACAAATTTTCCTAATCTTTCTGTTCAAGCGCCATCTAC,0.768 RPM ratio (pull-down/input)
2,GATGATTGTTCTCCCAGCTGATGAATTTAGAGACTCGAGTAAACAAATTTTCCTAATCTTTCTGTTCAAGCGCCATCTAC,0.585 RPM ratio (pull-down/input)
3,GATGATTGTTCTCCCAGCTGATGAATTGCAGCAATCGAGTAAACAAATTTTCCTAATCTTTCTGTTCAAGCGCCATCTAC,2.72 RPM ratio (pull-down/input)
4,GATGATTGTTCTCCCAGCTGATGAATTTGTTTGCTCGAGTAAACAAATTTTCCTAATCTTTCTGTTCAAGCGCCATCTAC,7.54 RPM ratio (pull-down/input)
5,GATGATTGTTCTCCCAGCTGATGAATTTGCATGATCGAGTAAACAAATTTTCCTAATCTTTCTGTTCAAGCGCCATCTAC,1.63 RPM ratio (pull-down/input)
6,GATGATTGTTCTCCCAGCTGATGAATTAATAGAGTCGAGTAAACAAATTTTCCTAATCTTTCTGTTCAAGCGCCATCTAC,0.294 RPM ratio (pull-down/input)
7,GATGATTGTTCTCCCAGCTGATGAATTCTTAATCTCGAGTAAACAAATTTTCCTAATCTTTCTGTTCAAGCGCCATCTAC,0.28 RPM ratio (pull-down/input)
8,GATGATTGTTCTCCCAGCTGATGAATTTGTCATTTCGAGTAAACAAATTTTCCTAATCTTTCTGTTCAAGCGCCATCTAC,5.68 RPM ratio (pull-down/input)
9,GATGATTGTTCTCCCAGCTGATGAATTGCAACTCTCGAGTAAACAAATTTTCCTAATCTTTCTGTTCAAGCGCCATCTAC,2.79 RPM ratio (pull-down/input)
10,GATGATTGTTCTCCCAGCTGATGAATTGATGCCATCGAGTAAACAAATTTTCCTAATCTTTCTGTTCAAGCGCCATCTAC,3.67 RPM ratio (pull-down/input)
11,GATGATTGTTCTCCCAGCTGATGAATTGTAGTTCTCGAGTAAACAAATTTTCCTAATCTTTCTGTTCAAGCGCCATCTAC,1.39 RPM ratio (pull-down/input)
12,GATGATTGTTCTCCCAGCTGATGAATTGATCAAATCGAGTAAACAAATTTTCCTAATCTTTCTGTTCAAGCGCCATCTAC,0.304 RPM ratio (pull-down/input)
13,GATGATTGTTCTCCCAGCTGATGAATTGATGCATTCGAGTAAACAAATTTTCCTAATCTTTCTGTTCAAGCGCCATCTAC,6.87 RPM ratio (pull-down/input)
14,GATGATTGTTCTCCCAGCTGATGAATTGCCTTTTTCGAGTAAACAAATTTTCCTAATCTTTCTGTTCAAGCGCCATCTAC,1.02 RPM ratio (pull-down/input)
15,GATGATTGTTCTCCCAGCTGATGAATTGCCTCGGTCGAGTAAACAAATTTTCCTAATCTTTCTGTTCAAGCGCCATCTAC,0.565 RPM ratio (pull-down/input)
16,GATGATTGTTCTCCCAGCTGATGAATTTGTATCCTCGAGTAAACAAATTTTCCTAATCTTTCTGTTCAAGCGCCATCTAC,5.4 RPM ratio (pull-down/input)
17,GATGATTGTTCTCCCAGCTGATGAATTCCCTGCATCGAGTAAACAAATTTTCCTAATCTTTCTGTTCAAGCGCCATCTAC,0.746 RPM ratio (pull-down/input)
18,GATGATTGTTCTCCCAGCTGATGAATTTGATTATTCGAGTAAACAAATTTTCCTAATCTTTCTGTTCAAGCGCCATCTAC,4.96 RPM ratio (pull-down/input)
